Experimental data as given in PubChem BioAssay (Tox21).
Results filed as inconclusive are left out. The source made the active and inactive calls. Unless noted, calls follow the shape of the dose curve; as a rule, active = well fitted curve in the direction sought with a large enough effect in the repeat runs; inconclusive = weak or mixed curves; inactive = no such curve, though single readings can be large; an effect the other way counts as inactive or inconclusive.

How the values were obtained:
[1] = qHTS assay to identify small molecule agonists of the TGF-beta/Smad signaling pathway - cell viability counter screen (AID 1346829); also: top concentration of the series differs between compounds; nearly all actives have a fitted effect of over 45% in size
Outline: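 HEK 293T SBE-bla line, 5 hr compound exposure at 37 C, multiplexed CellTiter-Glo viability read by luminescence.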

[2] = qHTS assay to identify small molecule agonists of the TGF-beta/Smad signaling pathway (AID 1346859; active = well fitted activation curve with a large enough effect in the signal ratio in the repeat runs, not every such curve was filed as active; the % refers to the signal ratio; also: series mostly up to about 77 µM)
Outline: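 Smad-responsive beta-lactamase reporter cells (HEK 293T) received compounds from DMSO stocks after overnight attachment, were incubated 5 hr, then treated 2 hr with FRET substrate before dual-emission fluorescence measurement (405 nm excitation).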

[3] = target: Thyrotropin-releasing hormone receptor (Homo sapiens) (UniProt P34981); experiment: qHTS assay to identify small molecule antagonists of the thyrotropin-releasing hormone receptor (TRHR) signaling pathway (AID 1346877; active = well fitted inhibition curve with a large enough effect in the repeat runs, not every such curve was filed as active; also: series mostly up to about 51 µM)
Thyrotropin-releasing hormone receptor (Homo sapiens), sequence (P34981 whole entry, looked up): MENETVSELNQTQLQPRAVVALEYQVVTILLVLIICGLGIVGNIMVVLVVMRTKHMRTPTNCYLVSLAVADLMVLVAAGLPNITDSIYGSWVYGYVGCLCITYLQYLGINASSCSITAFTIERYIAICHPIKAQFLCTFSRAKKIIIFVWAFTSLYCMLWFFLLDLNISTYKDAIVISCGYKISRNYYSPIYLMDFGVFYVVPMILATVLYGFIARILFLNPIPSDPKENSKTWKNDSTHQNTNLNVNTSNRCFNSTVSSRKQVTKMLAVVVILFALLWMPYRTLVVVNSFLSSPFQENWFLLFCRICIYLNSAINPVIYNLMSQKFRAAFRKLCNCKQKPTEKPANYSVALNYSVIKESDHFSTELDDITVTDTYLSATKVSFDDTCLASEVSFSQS
Outline: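 Calcium signal in dye-loaded TRHR/HEK293 cells; compounds added 5 min before TRH (1 nM final); fluorescence monitored 3 min at 1 s steps.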

[4] = target: Thyrotropin-releasing hormone receptor (Homo sapiens) (UniProt P34981); experiment: qHTS assay to identify small molecule agonists of the thyrotropin-releasing hormone receptor (TRHR) signaling pathway (AID 1346891; calls by dose curve;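 also: HEK293 cells expressing TRHR with calcium dye readout; series mostly up to about 58 µM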)
Outline: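 Agonist-mode calcium mobilisation screen: TRHR-transfected HEK293 cells cultured overnight (18 h), dye-loaded for 2 h at 37 °C, exposed to compounds, and monitored by fluorescence for 3 min.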

[5] = Caspase-3/7 induction in HepG2 cells by small molecules, qHTS assay (AID 1346978); also: nearly all actives have a fitted effect of over 15% in size
Outline: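 Wild-type HepG2 cells (2,000/well) were settled 5 h at 37 C, 5% CO2, then exposed to compounds in DMSO for 17 h. Caspase-3/7 activity was read by luminescence 30 min after adding Caspase-Glo 3/7 reagent at room temperature.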

[6] = Caspase-3/7 induction in CHO-K1 cells by small molecules, qHTS cell viability counter screen (AID 1346979); also: nearly all actives have a fitted effect of over 35% in size; also: potency is read from the fitted curve at half-maximal effect
Outline: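 In the same wells as the caspase read, viability of compound-treated wild-type CHO-K1 cells was assessed using CellTiter-Fluor, added after 16hr at 37C and measured by fluorescence following 1hr further incubation.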

[7] = Caspase-3/7 induction in CHO-K1 cells by small molecules, qHTS assay (AID 1346980); also: nearly all actives have a fitted effect of over 15% in size
Outline: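 Wild-type cells were seeded at 1,500 per well and settled 5 hr at 37 C, 5% CO2, then exposed to DMSO-dissolved compounds for 17 hr. Caspase-Glo 3/7 reagent was added, and luminescence was read after 30min at room temperature.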

[8] = Caspase-3/7 induction in HepG2 cells by small molecules, qHTS cell viability counter screen (AID 1346981); also: series mostly up to about 92 µM; nearly all actives have a fitted effect of over 30% in size
Outline: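 After a 5-hr attachment period at 37 C and 5% CO2, wild-type HepG2 cells received compounds in DMSO. Sixteen hours later CellTiter-Fluor was dispensed and the fluorescent signal quantified after a further hour.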

[9] = target: Nuclear receptor subfamily 1 group I member 2 (Homo sapiens) (UniProt O75469); experiment: Human pregnane X receptor (PXR) small molecule agonists, qHTS assay (AID 1346982); also: nearly all actives have a fitted effect of over 35% in size
Nuclear receptor subfamily 1 group I member 2 (Homo sapiens), sequence (O75469 whole entry, looked up): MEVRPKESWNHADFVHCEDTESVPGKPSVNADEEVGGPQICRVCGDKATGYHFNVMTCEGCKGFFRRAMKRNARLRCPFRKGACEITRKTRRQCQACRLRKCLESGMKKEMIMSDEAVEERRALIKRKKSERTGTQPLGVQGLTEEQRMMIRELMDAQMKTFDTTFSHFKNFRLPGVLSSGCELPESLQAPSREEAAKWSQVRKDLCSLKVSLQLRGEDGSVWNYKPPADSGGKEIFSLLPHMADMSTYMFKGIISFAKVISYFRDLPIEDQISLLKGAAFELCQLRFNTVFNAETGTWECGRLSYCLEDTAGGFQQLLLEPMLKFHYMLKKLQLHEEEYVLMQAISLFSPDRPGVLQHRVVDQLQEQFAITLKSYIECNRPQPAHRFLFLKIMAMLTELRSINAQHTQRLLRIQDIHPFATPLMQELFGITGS
Outline: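 Tox21 qHTS; PXR-Luc HepG2; compounds pinned from DMSO; 24 hr, 37 C; ONE-Glo luciferase detection, 30 min room temperature.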

[10] = target: Cytochrome P450 2C9 (Homo sapiens) (UniProt P11712); experiment: Cytochrome P450 Family 2 Subfamily C Member 9 (CYP2C9) small molecule antagonists: luciferase reporter qHTS assay (AID 1671198); also: nearly all actives have a fitted effect of over 50% in size; also: potency is read from the fitted curve at half-maximal effect
Cytochrome P450 2C9 (Homo sapiens), sequence (P11712 whole entry, looked up): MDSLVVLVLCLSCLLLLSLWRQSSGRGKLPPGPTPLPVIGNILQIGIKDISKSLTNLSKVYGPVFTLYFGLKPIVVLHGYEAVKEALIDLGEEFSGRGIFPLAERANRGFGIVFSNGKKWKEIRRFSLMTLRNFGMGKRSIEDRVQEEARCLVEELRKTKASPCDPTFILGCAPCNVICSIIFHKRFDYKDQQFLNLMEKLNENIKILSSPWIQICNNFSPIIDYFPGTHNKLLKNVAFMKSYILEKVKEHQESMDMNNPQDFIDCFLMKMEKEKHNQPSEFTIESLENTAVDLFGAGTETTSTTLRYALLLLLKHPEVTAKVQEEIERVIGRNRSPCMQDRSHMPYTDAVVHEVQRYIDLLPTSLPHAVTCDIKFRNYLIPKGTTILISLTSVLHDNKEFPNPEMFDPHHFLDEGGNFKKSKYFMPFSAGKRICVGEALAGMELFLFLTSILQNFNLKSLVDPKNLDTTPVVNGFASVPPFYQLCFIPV
Outline: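 CYP2C9 activity was measured with a P450-Glo proluciferin substrate. Enzyme–substrate mix was held with compound for 10 min at room temperature, then NADPH regeneration solution was added for 1 h at 37C. Luciferin product was read as luminescence.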

[11] = target: Cytochrome P450 1A2 (Homo sapiens) (UniProt P05177); experiment: Cytochrome P450 Family 1 Subfamily A Member 2 (CYP1A2) small molecule antagonists: luciferase reporter qHTS assay (AID 1671199); also: nearly all actives have a fitted effect of over 50% in size; also: potency is read from the fitted curve at half-maximal effect
Cytochrome P450 1A2 (Homo sapiens), sequence (P05177 whole entry, looked up): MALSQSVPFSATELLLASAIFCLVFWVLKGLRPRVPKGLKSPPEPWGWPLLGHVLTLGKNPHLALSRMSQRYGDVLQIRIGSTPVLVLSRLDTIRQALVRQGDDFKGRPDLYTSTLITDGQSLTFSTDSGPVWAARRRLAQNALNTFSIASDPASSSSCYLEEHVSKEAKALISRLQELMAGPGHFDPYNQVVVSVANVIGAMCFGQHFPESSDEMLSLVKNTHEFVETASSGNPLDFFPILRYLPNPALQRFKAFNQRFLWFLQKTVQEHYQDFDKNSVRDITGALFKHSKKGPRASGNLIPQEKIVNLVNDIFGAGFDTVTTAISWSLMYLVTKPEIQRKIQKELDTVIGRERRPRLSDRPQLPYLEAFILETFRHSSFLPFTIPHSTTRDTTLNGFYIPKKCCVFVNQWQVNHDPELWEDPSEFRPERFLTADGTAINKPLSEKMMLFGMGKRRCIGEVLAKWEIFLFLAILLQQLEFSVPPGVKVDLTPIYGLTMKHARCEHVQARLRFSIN
Outline: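 Room-temperature CYP1A2 reaction with proluciferin substrate: compounds added from DMSO, 10 min preincubation, NADPH regeneration for 1 h. Luciferin detection reagent then added; luminescence recorded as RLU.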

[12] = target: Cytochrome P450 2C19 (Homo sapiens) (UniProt P33261); experiment: Cytochrome P450 Family 2 Subfamily C Member 19 (CYP2C19) small molecule antagonists: luciferase reporter qHTS assay (AID 1671197); also: nearly all actives have a fitted effect of over 65% in size; also: potency is read from the fitted curve at half-maximal effect
Cytochrome P450 2C19 (Homo sapiens), sequence (P33261 whole entry, looked up): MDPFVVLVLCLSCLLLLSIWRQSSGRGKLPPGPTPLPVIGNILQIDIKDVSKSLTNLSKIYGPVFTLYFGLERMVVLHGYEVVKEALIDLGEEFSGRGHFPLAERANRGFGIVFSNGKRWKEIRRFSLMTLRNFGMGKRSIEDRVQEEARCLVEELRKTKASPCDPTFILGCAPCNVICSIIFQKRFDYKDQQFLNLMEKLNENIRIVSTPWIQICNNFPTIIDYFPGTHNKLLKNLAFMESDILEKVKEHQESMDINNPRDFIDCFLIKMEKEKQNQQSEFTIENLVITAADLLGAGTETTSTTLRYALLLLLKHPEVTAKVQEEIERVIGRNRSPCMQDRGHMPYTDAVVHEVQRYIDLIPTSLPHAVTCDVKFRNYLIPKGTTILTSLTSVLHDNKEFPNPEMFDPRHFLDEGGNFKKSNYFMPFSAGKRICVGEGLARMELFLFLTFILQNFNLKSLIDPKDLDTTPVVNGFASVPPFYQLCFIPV
Outline: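 First, compounds are pinned into enzyme-substrate mix and held 10 min at room temperature. Second, NADPH regeneration solution is added and plates incubate 1 h at 37C. Third, detection reagent is added and luminescence read after 20 min.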

[13] = target: Voltage-gated inwardly rectifying potassium channel KCNH2 (Homo sapiens) (UniProt Q12809); experiment: Human Ether-a-go-go-Related Gene (hERG) channel small molecule antagonists: fluorescence cell-based qHTS assay (AID 1671200);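 also: hERG-expressing U2OS cells given a thallium stimulus after FluxOR II dye loading; series mostly up to about 77 µM; nearly all actives have a fitted effect of over 50% in size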
Voltage-gated inwardly rectifying potassium channel KCNH2 (Homo sapiens), sequence (Q12809 whole entry, looked up): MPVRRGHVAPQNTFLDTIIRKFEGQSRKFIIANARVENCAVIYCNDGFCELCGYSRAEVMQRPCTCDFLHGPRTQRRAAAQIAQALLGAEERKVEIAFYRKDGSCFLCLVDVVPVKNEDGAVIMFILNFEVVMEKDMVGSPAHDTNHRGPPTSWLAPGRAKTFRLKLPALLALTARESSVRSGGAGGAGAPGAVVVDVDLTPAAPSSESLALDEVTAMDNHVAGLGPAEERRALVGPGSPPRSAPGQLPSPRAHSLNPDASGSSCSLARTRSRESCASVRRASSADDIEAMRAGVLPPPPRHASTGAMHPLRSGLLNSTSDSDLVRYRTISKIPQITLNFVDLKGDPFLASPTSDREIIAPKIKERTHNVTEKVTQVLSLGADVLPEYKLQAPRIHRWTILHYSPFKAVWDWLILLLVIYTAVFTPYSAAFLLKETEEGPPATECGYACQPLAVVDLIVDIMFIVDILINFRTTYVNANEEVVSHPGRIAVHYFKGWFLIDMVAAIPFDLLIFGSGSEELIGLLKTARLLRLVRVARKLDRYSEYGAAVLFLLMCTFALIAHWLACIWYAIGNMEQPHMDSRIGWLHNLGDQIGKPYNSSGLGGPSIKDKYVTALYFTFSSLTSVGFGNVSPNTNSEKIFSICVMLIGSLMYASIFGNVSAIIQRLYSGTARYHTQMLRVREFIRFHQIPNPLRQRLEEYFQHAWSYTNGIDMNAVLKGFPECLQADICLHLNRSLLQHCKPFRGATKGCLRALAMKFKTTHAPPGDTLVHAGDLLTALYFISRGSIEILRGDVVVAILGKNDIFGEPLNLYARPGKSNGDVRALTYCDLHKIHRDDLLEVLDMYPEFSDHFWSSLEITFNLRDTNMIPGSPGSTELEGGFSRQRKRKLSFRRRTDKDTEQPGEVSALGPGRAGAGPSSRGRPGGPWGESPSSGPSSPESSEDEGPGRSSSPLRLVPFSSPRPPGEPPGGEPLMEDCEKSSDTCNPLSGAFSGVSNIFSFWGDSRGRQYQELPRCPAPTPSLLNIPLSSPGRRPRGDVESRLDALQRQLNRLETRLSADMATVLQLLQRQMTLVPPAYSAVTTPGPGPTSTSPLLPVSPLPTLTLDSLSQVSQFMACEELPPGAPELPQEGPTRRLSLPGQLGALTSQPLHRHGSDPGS
Outline: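 Quantitative HTS in hERG-U2OS cells: thallium entry through the channel reports activity, read as continuous 480/540 nm fluorescence over 2 min after stimulus addition.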

[14] = target: Cytochrome P450 3A4 (Homo sapiens) (UniProt P08684); experiment: Cytochrome P450 Family 3 Subfamily A Member 4 (CYP3A4) small molecule antagonists: luciferase reporter qHTS assay (AID 1671201); also: nearly all actives have a fitted effect of over 50% in size; also: potency is read from the fitted curve at half-maximal effect
Cytochrome P450 3A4 (Homo sapiens), sequence (P08684 whole entry, looked up): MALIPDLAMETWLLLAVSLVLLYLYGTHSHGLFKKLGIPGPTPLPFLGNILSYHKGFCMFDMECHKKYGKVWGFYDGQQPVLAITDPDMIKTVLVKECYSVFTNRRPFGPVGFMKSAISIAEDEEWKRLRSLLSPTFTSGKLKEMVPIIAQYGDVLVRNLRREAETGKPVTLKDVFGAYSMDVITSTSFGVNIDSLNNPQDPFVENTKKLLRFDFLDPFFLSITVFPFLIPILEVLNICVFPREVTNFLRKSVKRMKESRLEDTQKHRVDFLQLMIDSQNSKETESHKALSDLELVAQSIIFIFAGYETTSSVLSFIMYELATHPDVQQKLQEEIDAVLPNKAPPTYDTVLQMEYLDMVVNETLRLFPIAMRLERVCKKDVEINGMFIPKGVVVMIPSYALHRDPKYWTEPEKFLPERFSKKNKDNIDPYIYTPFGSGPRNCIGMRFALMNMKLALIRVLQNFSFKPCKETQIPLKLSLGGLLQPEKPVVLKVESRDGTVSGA
Outline: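 Inhibition of CYP3A4 is measured as loss of light: the enzyme converts a proluciferin substrate to luciferin, detected luminescently. Reaction ran 1 h at room temperature with NADPH regeneration after a 10 min compound preincubation.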

[15] = Human pregnane X receptor (PXR) small molecule agonists, qHTS cell viability counter screen (AID 1346977); also: nearly all actives have a fitted effect of over 50% in size
Outline: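 Measures live-cell protease fluorescence (CellTiter-Fluor) in PXR-Luc HepG2 cells treated 24hr with compounds at 37C. Cells had 5hr to attach before pin transfer of DMSO solutions.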

[16] = target: Cytochrome P450 2D6 (Homo sapiens) (UniProt P10635); experiment: Cytochrome P450 Family 2 Subfamily D Member 6 (CYP2D6) small molecule antagonists: luciferase reporter qHTS assay (AID 1671196); also: nearly all actives have a fitted effect of over 50% in size; also: potency is read from the fitted curve at half-maximal effect
Cytochrome P450 2D6 (Homo sapiens), sequence (P10635 whole entry, looked up): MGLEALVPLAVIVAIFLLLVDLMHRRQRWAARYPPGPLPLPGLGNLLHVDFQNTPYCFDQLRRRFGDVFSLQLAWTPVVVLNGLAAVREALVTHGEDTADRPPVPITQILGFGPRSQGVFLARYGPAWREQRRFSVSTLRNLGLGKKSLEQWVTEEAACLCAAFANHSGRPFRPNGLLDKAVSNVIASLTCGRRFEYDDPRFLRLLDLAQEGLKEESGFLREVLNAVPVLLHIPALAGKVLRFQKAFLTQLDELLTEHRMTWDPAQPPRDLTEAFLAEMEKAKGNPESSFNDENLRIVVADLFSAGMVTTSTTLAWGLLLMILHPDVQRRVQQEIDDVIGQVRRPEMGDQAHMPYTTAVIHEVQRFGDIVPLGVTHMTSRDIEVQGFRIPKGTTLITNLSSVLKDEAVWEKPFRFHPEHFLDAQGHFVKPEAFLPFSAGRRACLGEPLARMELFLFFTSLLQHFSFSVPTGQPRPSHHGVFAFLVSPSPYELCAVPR
Outline: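 Room-temperature luminescent CYP2D6 activity assay: compound preincubated 10 min with enzyme–substrate mix, NADPH-initiated reaction 1 h, detection reagent 20 min before reading.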

[17] = target: Nuclear receptor subfamily 1 group I member 2 (Rattus norvegicus) (UniProt Q9R1A7); experiment: Rat pregnane X receptor (rPXR) activation by small molecules, qHTS assay (AID 1346983); conditions: rPXR luciferase reporter cells, One-Glo luminescence, 24 h; max activation: active compounds read high; also: nearly all actives have a fitted effect of over 20% in size
Nuclear receptor subfamily 1 group I member 2 (Rattus norvegicus), sequence (Q9R1A7 whole entry, looked up): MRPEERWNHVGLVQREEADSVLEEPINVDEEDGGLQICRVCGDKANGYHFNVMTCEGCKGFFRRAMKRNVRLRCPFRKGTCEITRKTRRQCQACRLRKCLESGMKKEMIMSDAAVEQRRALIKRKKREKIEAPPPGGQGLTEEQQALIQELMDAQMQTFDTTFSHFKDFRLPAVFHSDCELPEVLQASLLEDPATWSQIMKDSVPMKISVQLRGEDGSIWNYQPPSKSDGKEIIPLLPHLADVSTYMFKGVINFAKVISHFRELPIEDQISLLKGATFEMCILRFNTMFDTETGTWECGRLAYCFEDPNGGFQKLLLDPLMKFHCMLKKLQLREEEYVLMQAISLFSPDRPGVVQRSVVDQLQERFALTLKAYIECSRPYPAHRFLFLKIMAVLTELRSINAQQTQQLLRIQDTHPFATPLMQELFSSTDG
Outline: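 Cell-based rPXR luciferase reporter assay, 2,000 cells per well, rested 5hr at 37 C before compound addition in DMSO, then 24 hr at 37 C. One-Glo reagent was added and luminescence read after 30 min at room temperature.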

[18] = target: Nuclear receptor subfamily 1 group I member 2 (Homo sapiens) (UniProt O75469); experiment: CYP3A4 induction through human pregnane X receptor (PXR) by small molecules, qHTS assay (AID 1346984); also: nearly all actives have a fitted effect of over 40% in size
Outline: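 Cells (DPX-2; HepG2 with PXR element plus CYP3A4-promoter luciferase) settled 5hr, then were treated 24hr at 37C. A 3hr, 3uM-final Luciferin-IPA step preceded luminescence measurement with One-Glo.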
% is scaled to controls: 0 for no effect and ±100 for the full control effect.

CC(=O)OCC(=O)[C@@]1(O)[C@H](OC(C)=O)C[C@H]2[C@@H]3CCC4=CC(=O)C=C[C@]4(C)[C@@]3(F)[C@@H](O)C[C@@]21C
inactive: outcome [1] | outcome [2] | outcome [3] | outcome [4] | outcome [5] | Potency [6] | outcome [7] | Potency [8] | Potency [9] | Potency [10] | Potency [11]

C[C@H](CCC(=O)NCC(=O)O)[C@H]1CC[C@H]2[C@@H]3[C@H](O)C[C@@H]4C[C@H](O)CC[C@]4(C)[C@H]3C[C@H](O)[C@]12C
inactive: outcome [1] | outcome [2] | outcome [3] | outcome [4] | outcome [5] | Potency [6] | outcome [7] | Potency [8] | Potency [9] | Potency [12] | Potency [11] | Potency [13] | Potency [14]

C=C(C)C(=O)OC1CC(C)CC(C)(C)C1 (stereo not given)
inactive: outcome [1] | outcome [2] | outcome [3] | outcome [4] | Potency [15] | outcome [7] | Potency [8] | Potency [9] | Potency [16] | Potency [12] | Potency [10] | Potency [13] | Potency [14]
active: Potency [11] 31.7 µM

CCCOC(=O)CCCCC(=O)OCCC
active: Potency [10] 20 µM | Potency [11] 22.4 µM
inactive: outcome [1] | outcome [2] | outcome [3] | outcome [4] | outcome [5] | Potency [6] | outcome [7] | Potency [8] | Potency [9] | Potency [16] | Potency [14]

CC1=NN(c2ccc(S(=O)(=O)O)cc2)C(=O)C1N=Nc1ccccc1 (stereo not given)
inactive: outcome [1] | outcome [2] | outcome [3] | outcome [4] | outcome [5] | outcome [7] | Potency [9] | Potency [16] | Potency [12] | Potency [11] | Potency [13] | Potency [14]
active: Potency [6] 48.6 µM

c1ccc(CNc2ncnc3nc[nH]c23)cc1
inactive: outcome [1] | outcome [2] | outcome [3] | outcome [4] | outcome [5] | Potency [6] | outcome [7] | Potency [8] | Potency [13]

Cc1ccc2c(c1)c1c3n2CCNC3CCC1 (stereo not given)
inactive: outcome [1] | outcome [2] | outcome [3] | outcome [4] | outcome [5] | Potency [6] | outcome [7] | max activation [17] -0.806% | Potency [13]

CCN(CC)C(=O)C1CN2CCc3cc(OC)c(OC)cc3C2CC1OC(C)=O (stereo not given)
inactive: outcome [1] | outcome [2] | outcome [3] | outcome [4] | Potency [15] | Potency [6] | outcome [7] | Potency [9] | Potency [10] | Potency [11] | Potency [13]

CC(CC(=O)O)CC(C)(C)C (stereo not given)
inactive: outcome [1] | outcome [2] | outcome [3] | outcome [4] | outcome [5] | Potency [6] | outcome [7] | Potency [8] | Potency [9] | Potency [16] | Potency [12] | Potency [10] | Potency [11] | Potency [13] | Potency [14]

Cc1cccc(C(=O)O)c1[N+](=O)[O-]
inactive: outcome [1] | outcome [2] | outcome [3] | outcome [4] | Potency [15] | outcome [7] | Potency [8] | Potency [9] | Potency [12] | Potency [13]
active: Potency [16] 31.8 µM | Potency [11] 63.4 µM

CN(C)CCCNCCC#N
inactive: outcome [1] | outcome [2] | outcome [3] | outcome [4] | outcome [5] | Potency [6] | outcome [7] | Potency [8] | Potency [9] | Potency [16] | Potency [10] | Potency [13] | Potency [14]

CCC(O)C(C)(C)C (stereo not given)
inactive: outcome [1] | outcome [2] | outcome [3] | outcome [4] | outcome [5] | Potency [6] | outcome [7] | Potency [8] | Potency [9] | Potency [12] | Potency [10]

CCCCCC(=O)OCC
inactive: outcome [1] | outcome [2] | outcome [3] | outcome [4] | outcome [5] | outcome [7] | Potency [8] | Potency [9] | Potency [12] | Potency [10] | Potency [13] | Potency [14]

C=CCOCC(CO)(COCC=C)COCC=C
inactive: outcome [1] | outcome [2] | outcome [3] | outcome [4] | outcome [5] | Potency [6] | outcome [7] | Potency [8] | Potency [13]
active: Potency [12] 0.717 µM | Potency [10] 7.17 µM | Potency [11] 25.5 µM | Potency [14] 10.1 µM

NS(=O)(=O)c1cc2c(cc1Cl)NC(CC1CCCC1)NS2(=O)=O (stereo not given)
inactive: outcome [1] | outcome [2] | outcome [3] | outcome [4] | Potency [15] | outcome [7] | Potency [8] | Potency [9] | max activation [17] -1.01% | outcome [18] | Potency [16] | Potency [12] | Potency [10]

O=C1c2ccccc2-c2ccccc21
inactive: outcome [1] | outcome [2] | outcome [3] | outcome [4] | outcome [5] | Potency [6] | outcome [7] | Potency [9] | Potency [16] | Potency [13] | Potency [14]
active: Potency [12] 57.9 µM | Potency [10] 65 µM | Potency [11] 0.58 µM

CCCCCCCCCCCCC
inactive: outcome [1] | outcome [2] | outcome [3] | outcome [4] | outcome [5] | outcome [7] | Potency [8] | Potency [9] | Potency [16] | Potency [12] | Potency [10] | Potency [11] | Potency [13] | Potency [14]

CN(C)CCOCCN(C)CCO
inactive: outcome [1] | outcome [2] | outcome [3] | outcome [4] | Potency [15] | outcome [7] | Potency [8] | Potency [9] | Potency [12] | Potency [10] | Potency [11] | Potency [13] | Potency [14]
active: Potency [16] 20 µM

C=COCCOCCOC=C
inactive: outcome [1] | outcome [2] | outcome [3] | outcome [4] | outcome [5] | Potency [6] | outcome [7] | Potency [9] | Potency [12] | Potency [10] | Potency [13]
